Results filed as inconclusive are left out. Active and inactive are the calls of the source. How the source made its calls: active means hit-call score of the fitted dose curve at least 0.9, where 1 is the maximum; inconclusive means response in the unintended direction; inactive means score below 0.9.
These compounds were tested against human Phosphatase and Tensin Homolog (PTEN), PTEN (gene 5728) (UniProt P60484) (assay: NVS_ENZ_hPTEN: NovaScreen (NVS) Enzymatic Assay for human Phosphatase and Tensin Homolog (PTEN) (AID 2283203)).
human Phosphatase and Tensin Homolog (PTEN), PTEN (gene 5728), sequence (P60484 whole entry, looked up): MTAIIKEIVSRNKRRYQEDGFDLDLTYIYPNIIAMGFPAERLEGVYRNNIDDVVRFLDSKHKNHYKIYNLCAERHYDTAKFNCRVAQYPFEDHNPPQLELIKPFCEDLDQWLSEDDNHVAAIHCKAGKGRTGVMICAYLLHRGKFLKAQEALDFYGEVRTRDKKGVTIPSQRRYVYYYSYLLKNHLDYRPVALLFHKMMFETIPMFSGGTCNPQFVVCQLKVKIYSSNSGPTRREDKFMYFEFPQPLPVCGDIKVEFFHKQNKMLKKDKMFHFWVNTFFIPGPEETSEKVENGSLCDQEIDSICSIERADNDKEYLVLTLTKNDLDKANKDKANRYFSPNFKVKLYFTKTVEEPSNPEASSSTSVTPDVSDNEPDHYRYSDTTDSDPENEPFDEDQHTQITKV
Protocol: NVS_ENZ_hPTEN is a biochemical, single-readout assay that uses extracted gene-proteins in a cell-free assay. Measurements were taken 1 hour after chemical dosing in a 384-well plate.NVS_ENZ_hPTEN is one of one assay component(s) measured or calculated from the NVS_ENZ_hPTEN assay. It is designed to make measurements of enzyme activity, a form of enzyme reporter, as detected with fluorescence intensity signals by Fluorescence and electrophoretic mobility shift technology.Data from the assay component NVS_ENZ_hPTEN was analyzed into 1 assay endpoint. This assay endpoint, NVS_ENZ_hPTEN, was analyzed in the positive analysis fitting direction relative to DMSO as the negative control and baseline of activity. Using a type of enzyme reporter, loss-of-signal activity can be used to understand changes in the enzymatic activity as they relate to the gene PTEN. Furthermore, this assay endpoint can be referred to as a primary readout, because this assay has produced multiple assay endpoints where this one serves a enzymatic activity function. To generalize the intended target to other relatable targets, this assay endpoint is annotated to the phosphatase intended target family, where the subfamily is dual-specific phosphatase.
Binding assays used specific radioligands (tritiated, iodinated) with non-radioactive competitive displacement ligands in agonist or antagonist protocols (as indicated) and various reference compounds and inhibitors to titrate specific binding to receptors and transporters. Most enzyme assays (CYPs, kinases, phosphatases, proteases, HDACs) used recombinant protein and specific substrates (fluorescence mostly, some colorimetric and radioactive) and inhibitors, followed by a biochemical separation of substrate and product. All assays for the biochemical HTS were initially run in duplicate at a single concentration (10 uM for CYP450 assays and 25 uM for all others). […] Each assay was run with positive and negative controls, and concurrent controls on every plate. The follow-up (secondary) screen tested active chemical-pairs in concentration series, as well as a few additional assays not tested in the primary screen, some selected negative inactives, and several cases re-run in the concentration series for confirmatory purposes.
With `O=[N+]([O-])c1cc(Cl)ccc1Cl` the outcome was “inactive”. `Cc1ccc(C(=O)Cl)cc1` was tested, and the outcome was “inactive”. `ClC(Cl)=C(c1ccc(Cl)cc1)c1ccccc1Cl` was tested, and the outcome was “inactive”. With `O=c1ssc(Cl)c1Cl` the outcome was “inactive”. With `Nc1ccc([N+](=O)[O-])cc1Cl` the AC50 was 2670 nM (active). `Clc1ccc(Oc2ccccc2)cc1` was tested, and the outcome was “inactive”. `Cn1[nH]nnc1=S` was tested, and the AC50 was 1080 nM (active). `CC(C)(C)OOC(C)(C)C` was tested, and the outcome was “inactive”. `CCOP(=S)(OCC)SCSc1ccc(Cl)cc1` was tested, and the outcome was “inactive”. In the case of `CC(Cl)CN(C)C` (stereo not given), the outcome is reported as “inactive”.
